Source: PubChem (several laboratories)
Candida biofilm = kills Candida albicans biofilms | C. albicans biofilm + clotrimazole, Alamar Blue | inhibition, % at 6 µM | 0.14% of 85,000 active | AID 834;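 active = inhibition above 20%; inactive = inhibition below 20%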;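 also: preformed 24 hr biofilms exposed to compound for 48 hr; 0% = biofilm without compound and 100% = blank killed by clotrimazole plus chlorhexidine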
Measles CPE = protection of cells from measles virus. 1.5% of 140,000 active. Measles virus-infected cells, CPE protection, absorbance. AID 841. protection (pct of control), % at 4 µM; in the data active = protection mostly above about 24%, no sharp cut-off; inactive = mostly below about 26%
cytoskel mod = alters cytoskeleton assembly in HUVEC cells. 0.18% of 91,000 active. inhibition, % at 2 µM. HUVEC TNFa F-actin phalloidin imaging, high content;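 active = inhibition above the batch mean plus 3 SD and confirmed as a hit by visual image inspection, cut at about 30% in these data, passing the limit was not always enough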
sEH act = soluble epoxide hydrolase (human) activation. P34913. purified human sEH enzymatic activity, activator screen. activation, % at 2 µM. 0.04% of 91,000 active. AID 717; in the data active = activation above about 37%
Target sequence (P34913 whole entry, looked up): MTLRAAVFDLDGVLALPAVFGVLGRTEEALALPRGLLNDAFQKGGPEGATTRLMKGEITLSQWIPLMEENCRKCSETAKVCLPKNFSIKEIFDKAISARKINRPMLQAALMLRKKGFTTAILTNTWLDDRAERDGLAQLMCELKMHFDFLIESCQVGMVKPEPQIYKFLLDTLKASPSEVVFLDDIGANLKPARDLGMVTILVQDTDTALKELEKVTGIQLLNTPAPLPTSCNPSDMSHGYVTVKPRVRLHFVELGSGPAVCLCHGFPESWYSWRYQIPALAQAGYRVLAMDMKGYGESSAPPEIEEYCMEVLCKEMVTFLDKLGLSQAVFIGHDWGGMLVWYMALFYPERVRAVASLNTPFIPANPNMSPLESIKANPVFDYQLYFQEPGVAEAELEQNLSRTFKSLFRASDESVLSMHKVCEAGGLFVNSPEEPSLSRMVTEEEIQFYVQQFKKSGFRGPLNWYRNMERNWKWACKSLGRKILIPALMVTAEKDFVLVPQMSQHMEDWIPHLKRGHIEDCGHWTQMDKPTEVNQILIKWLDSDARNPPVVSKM
sEH inh = blocks human soluble epoxide hydrolase activity. AID 707. recombinant human sEH enzymatic activity assay. P34913. inhibition, % at 2 µM. 0.34% of 91,000 active; in the data active = inhibition above about 80%
Starred values were filed as active, the others as inactive; . = not tested or not shown. Rows were chosen to be rich in hits. Some 1.9% of all compounds tested hit in one or more screens of this group.

SMILES	Candida biofilm	Measles CPE	cytoskel mod	sEH act	sEH inh
CCOC(=O)N1CCC(NC(=O)CCc2c(C)nc3ncnn3c2C)CC1	11	13	-10	.	.
COc1ccccc1CNC(=O)c1ccccc1N	6	37*	2	4	-1
OCCc1ccc(-c2ccc(Cl)cc2)o1	4	37*	-9	-6	11
CCCn1c(=O)[nH]c(=O)c2[nH]cnc21	7	8	.	.	.
Cc1c(Cl)c([N+](=O)[O-])nn1CC(=O)NC(C)C1CC2CCC1C2 (stereo unspecified)	.	48*	-1	-4	5
C=CCn1c(SCC(=O)N2CCc3ccccc3C2)nc2sc(C)cc2c1=O	.	33*	-4	4	-6
COc1ccc(OC)c(Nc2nc(C3CC3)nc3c2nnn3Cc2ccccc2)c1	8	66*	18	6	-4
Fc1ccc(-c2nnn(Cc3nc4ccccc4s3)n2)cc1	3	46*	11	9	-8
Cc1ccc(-c2nc(N)sc2CC(=O)OCC(=O)NC2CCCC(C)C2C)cc1 (stereo unspecified)	.	26*	.	.	.
COCCn1c(SCC(=O)N2CCc3ccccc3C2)nc2ccccc2c1=O	.	32*	.	.	.
Fc1ccc(N/N=C/C=C/c2ccccc2)c(F)c1	.	16	.	.	.
CC(CN1CCOCC1)OC(=O)c1ccccc1Br (stereo unspecified)	-1	56*	17	.	.
COc1ccc(-n2c(SCC(=O)Nc3ccc4c(c3)OCO4)nc3ccccc3c2=O)cc1	4	14	-4	-5	4
Cc1ccc(C(=O)Nc2ccccc2SCC2CSc3nc4ccccc4c(=O)n32)cc1 (stereo unspecified)	.	63*	-15	-3	1
CCOc1ccc(/C(O)=C2/C(=O)C(=O)N(CC3CCCO3)C2c2ccc(C)o2)cc1 (stereo unspecified)	-2	46*	0	1	-1
Cc1cc(C)c2cc(C#N)c(N3CCCC3)nc2c1	8	38*	-20	12	-11
Cn1cccc1C(=O)C(=O)Nc1cc(Cl)cc(Cl)c1	.	15	14	7	-8
COc1ccc(C(=O)Nn2c(SCC(=O)c3ccc(Cl)cc3)nc3ccccc3c2=O)cc1	8	84*	-33	9	-11
Oc1ccc(-c2csc(NCc3ccco3)n2)cc1	3	9	4	.	.
COc1cc(/C=N/NC(=O)CCN2CCN(C(c3ccccc3)c3ccccc3)CC2)ccc1O	.	28*	.	.	.
CCOc1ccc(Cc2nc(C)c(CC(=O)N3CCOCC3)c(=O)[nH]2)cc1	6	24	12	-10	10
Cn1c(CNS(=O)(=O)c2ccc(Cl)cc2)n[nH]c1=S	.	5	-13	6	-4
O=C(Cc1ccccc1F)Nc1nc(-c2cccs2)cs1	4	57*	0	4	-4
Cc1cc(S(=O)(=O)N(Cc2ccccn2)Cc2ccco2)ccc1-n1cnnn1	9	5	.	.	.
CCOC(=O)C1=C(O)/C(=C/c2ccc(C)o2)SC1=NC(=O)c1ccccc1C	3	.	-14	5	-4
SMILES	Candida biofilm	Measles CPE	cytoskel mod	sEH act	sEH inh
C=CCNc1nc(N2CCCCC2)c(C#N)c2c1CN(Cc1ccccc1)CC2	-4	61*	28	-34	33
COc1ccc(C(=O)NC2CCCCCC2)cc1S(=O)(=O)Nc1ccc(Br)cc1	-3	32*	-5	-66	65
O=C(NNC1=Nc2cccc3cccc1c23)c1ccccc1Cl	.	6	.	.	.
C#CC1(O)CC(C)N(C)C(C)C1 (stereo unspecified)	6	14	9	0	-1
CCOC(=O)N1CCC(NC(=O)CCCN2C(=O)CSc3ncccc32)CC1	5	7	.	.	.
CCOC(=O)N(C)OC(=O)Nc1ccc(Cl)c(Cl)c1	5	8	5	-11	12
CC(C)(O)C#Cc1ccccc1C(=O)NC(CC(N)=O)C(=O)O (stereo unspecified)	1	65*	-3	-10	11
COc1ccc(Nc2nc3ccccc3n3nnnc23)cc1	-1	11	-23	11	-9
CCOC(=O)C(C(=O)OCC)C(Nc1cccc(Br)c1)c1ccccc1 (stereo unspecified)	.	31*	1	10	-10
